In PubChem BioAssay AID431 (Sanford-Burnham Center for Chemical Genomics, 2006) one finds cytotoxicity data, which are given here for 67 compounds.

Screen size: about 63,000 compounds; about 1,100 (1.7%) were called active. Only a selection was taken, and actives are over-represented in it overall. Results with a measured potency or affinity are listed apart. Unmarked numbers belong to inactive results.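 How the source made its calls: active means compounds whose percent cytotoxicity in the single-dose primary screen, scaled between solvent and toxic-drug controls, exceeds 50; inactive means the rest.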

This experiment is described as follows: viability loss of HPDE-C7K cells – cell-based, fluorescence, HTS, primary screen (AID 431).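 Further: 0% = DMSO solvent wells and 100% = doxorubicin-treated wells.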 Particulars: HPDE-C7K KRASV12 cells, Alamar Blue viability, 48 h; at 10 µM; active compounds read high.
`CCC(c1nnnn1Cc1ccco1)N(Cc1ccccc1OC)Cc1cc2cc(C)ccc2[nH]c1=O` (configuration not stated): the cytotoxicity was -7.4%.

As for `O=C(COc1cc(Cl)ccc1Cl)Nc1nnc(CC(=O)N2CCOCC2)s1`, the cytotoxicity is -20%. As for `CN1CCCN(C(c2ccccc2)c2ccc(Cl)cc2)CC1` (configuration not stated), the cytotoxicity was 51% (active).

Consider `CCCn1c(=C(C#N)C#N)s/c(=C2\C=Cc3ccccc3N2CC)c1=O`, for which the cytotoxicity is 6%. In the case of `COC(=O)c1ccc(Oc2cc(C)nc(SC)n2)cc1` it was 53.4% (active). With `CC1=C(C(=O)N(C)Cc2ccccc2)C2(CCC(C)CC2)OC1=O` (configuration not stated), the cytotoxicity was 1.3%. As for `O=C(O)CCCNc1cc(N2CCC3(CC2)OCCO3)c2noc3c2c1C(=O)c1ccccc1-3`, the figure is 40.2%; as for `Clc1ccc(OCc2nc(-c3ccccn3)n[nH]2)cc1`, 47.8%; as for `O=C(NC1CCCCC1)C1CCN(S(=O)(=O)c2cccc3cccnc23)CC1`, -12.2%. As for `Cc1ccc(C(=O)Nc2ncc(Cc3ccccc3)s2)o1`, the figure is 51.3% (active); as for `Nc1nc(-c2ccc3c(c2)OCCO3)cs1`, -0.3%; as for `COc1ccc(S(=O)(=O)Cc2ccc(C(=O)N3CCN(C(=O)c4ccco4)CC3)o2)cc1`, 1.6%. In the case of `CS(=O)(=O)N1CCc2cc(-c3csc(NC(=O)Cc4cccs4)n3)ccc21` it was 2.8%; in that of `Cc1ccc(N2C(=O)CSC23C(=O)Nc2ccccc23)cc1` (configuration not stated), -5.4%. Regarding `COC(=O)C(C(=O)Nc1cc(C)on1)C1CCCCCC1` (configuration not stated), the cytotoxicity is -4.9%.

`O=C(NCc1ccco1)c1sc(=S)n2c1[nH]c(=O)c1ccccc12`: the cytotoxicity is 81.4% (active). In the case of `COc1ccc(NC2=NC3(CCCCC3)N=C(N)N2)cc1` it was 10.1%. With `N#Cc1cccc2cnccc12`, the cytotoxicity is -3.3%. `CCOCCOC(=O)c1[nH]c2c(c1C)C(=O)CC(c1ccc(N(C)C)cc1)C2` (configuration not stated): the cytotoxicity is 5.2%. As for `Fc1cccc(Cl)c1CSc1nnnn1-c1ccc2c(c1)OCO2`, the figure is 51.7% (active). Turning to `Cc1[nH]c(=O)[nH]c1CN1CCCCC1`, the cytotoxicity is -10.3%. `CCOC(=O)COC(=O)c1ccc(O)cc1`: the cytotoxicity is 1.8%. `COc1ccc(C2N(c3ccc(F)cc3)C(=O)C3CCCN32)cc1` (configuration not stated): the cytotoxicity is -2.8%. As for `Nc1c(C(=O)NC2CCCC2)sc2nc(-c3cccs3)ccc12`, the figure is 12.2%. As for `COc1cccc(-c2nnc(NC(=O)c3ccccc3Br)o2)c1`, the figure is 24.6%; as for `Cn1c(NCc2ccco2)nc2c1c(=O)n(Cc1ccc(Cl)c(Cl)c1)c(=O)n2C`, 8.9%; as for `CCn1c(SCC(=O)Nc2ccc3c(c2)c2ccccc2n3CC)nnc1-c1ccco1`, 57.1% (active).

Turning to `CC(C)c1nnc(NC(=O)CCS(=O)(=O)c2nc(-c3cccs3)cc(C(F)(F)F)n2)s1`, the cytotoxicity was 43.6%.

On to `CCOc1ccc(OC(=O)c2cccnc2)cc1`, for which the cytotoxicity was 10.2%. With `Cc1cccc(N2CCN(C(=O)CCn3c(=S)[nH]c4cc5c(cc4c3=O)OCO5)CC2C)c1` (configuration not stated), the cytotoxicity is 62.5% (active). In the case of `CCNC(=O)C1CC(=O)N(Cc2ccc3c(c2)OCO3)C(=Nc2ccc(OCC)cc2)S1` (configuration not stated) it was 10%; in that of `COCCOC(=O)c1[nH]c2c(c1C)C(=O)C(C(=O)OC)C(C)C2` (configuration not stated), 0%; in that of `O=C(NCc1ccco1)c1cc2ccccc2o1`, 7.8%. As for `COc1ccc(C2C3=C(Nc4ncnn42)c2ccccc2CCC3)cc1` (configuration not stated), the figure is -11.9%. As for `CCN1C(=O)C2C(c3ccc(O)c(OC)c3)NC(C)(C(=O)OC)C2C1=O` (configuration not stated), the figure is 9.8%; as for `COc1ccc2c(C)nc(Nc3nc(C)cc(=O)[nH]3)nc2c1`, 87.3% (active). In the case of `Cc1nc2ccc(C(=O)c3ccccc3)cc2[nH]1`, the cytotoxicity was 1.1%.

Regarding `C=COC(=O)CSc1nc(-c2cccs2)ccc1C#N`, the cytotoxicity was 40.6%.

For the compound `CCc1cc(C(=O)Cc2cnn(-c3ccccc3)c2)c(O)cc1O`, the cytotoxicity is 6.7%. As for `COc1cc(-c2c(C#N)c(N)nc3c2c(C)nn3-c2ccc(C)c(C)c2)cc(OC)c1OC`, the figure is 57.8% (active); as for `Cc1cc(-c2nn3c(-c4ccccc4)nnc3s2)c2ccccc2n1`, -2.8%; as for `O=C(NCCc1ccccc1)C1CCCN(S(=O)(=O)c2cccnc2)C1` (configuration not stated), -7.8%. As for `O=C(CCn1c(=O)c2sccc2n(CC(=O)OCc2ccccc2)c1=O)NCc1ccco1`, the figure is -12.9%; as for `COc1ccc(-c2noc(COc3ccc(C)c(C)c3)n2)cc1OC`, 4.5%. `Cc1n[nH]c(C)c1C(=O)CC1(O)C(=O)N(CCc2ccccc2)c2ccc(Cl)cc21` (configuration not stated): the cytotoxicity is 16.8%.

Regarding `COc1ccc(C2CC(=O)N3C(=C2C#N)SCC3(O)c2ccccc2)cc1` (configuration not stated), the cytotoxicity was 12.5%. On to `C=CCn1c(=O)c(C#N)cc2c(=O)n3ccccc3nc21`, for which the cytotoxicity was 4.5%. Turning to `O=C(Nc1ccc(S(=O)(=O)N2CCCCC2)cc1)c1ccncc1`, the cytotoxicity was -7.1%.

For `O=S(=O)(c1ccc2nc(Cc3ccccc3)[nH]c2c1)N1CCOCC1`, the cytotoxicity is 2.7%. As for `COc1ccc(OC)c(NC(=O)CSc2nnc(Cn3c(=O)sc4ccccc43)n2C)c1`, the figure is 4.6%. In the case of `CCCCOC(=O)c1[nH]c2c(c1C)C(=O)CC(c1cc(OC)c(OC)c(OC)c1)C2` (configuration not stated) it was 4.1%. As for `Cc1ccc(-n2ncc3c(N4CCCC4)ncnc32)c(C)c1`, the figure is 1.2%; as for `Oc1ccc(Nc2nc(-c3ccc(O)cc3)cs2)cc1`, 84.1% (active); as for `c1cn2cc(-c3ccc4c(c3)OCO4)nc2s1`, 15.3%. Consider `Cc1nc(SCC(=O)NCc2ccco2)c2c3c(sc2n1)CCCC3`, for which the cytotoxicity was 2.5%. As for `O=C(c1ccccc1)c1nnc(-c2ccncc2)o1`, the cytotoxicity was -7.9%.

For the compound `CC(C)Cn1c(N)c(C(=O)NCCN2CCOCC2)c2nc3ccccc3nc21`, the cytotoxicity is -5.3%.

For the compound `O=C(N1CCOCC1)N1CCN(S(=O)(=O)N2CCOCC2)CC1`, the cytotoxicity is -4.2%. Regarding `O=C(Cn1cccc1)Nc1ccc(F)cc1F`, the cytotoxicity is 1%. Consider `Cc1cc(NC(=O)NC(=O)c2cccc(OC(F)(F)C(F)F)c2)n[nH]1`, for which the cytotoxicity was -3.6%. As for `Nc1c(C(=O)NC2CCCC2)c2nc3ccccc3nc2n1/N=C/c1cccnc1`, the figure is 66.8% (active); as for `CC(=O)Nc1cccc(NC(=O)CSc2ncc(-c3ccc(Cl)cc3)n2Cc2ccco2)c1`, 83.5% (active); as for `CCC(C)(C)NC(=O)C(c1ccccc1F)N(Cc1ccco1)C(=O)Cn1nnc2ccccc21` (configuration not stated), -4.3%.

For `O=C(CSc1nc(-c2ccc(F)cc2)cs1)NC(=O)NCc1ccco1`, the cytotoxicity was 1%. As for `COc1cccc2sc(Nc3nnc(-c4ccccc4Cl)o3)nc12`, the figure is 31.7%; as for `CC(=O)C1=C(C)NC(SCC(=O)c2ccc(Cl)cc2)=C(C#N)C1c1ccco1` (configuration not stated), 50.5% (active). Take `CCOc1cccc(-n2nnnc2-c2ccc(OC)cc2)c1`: the cytotoxicity was 52.1% (active).
